Screening data deposited in PubChem BioAssay by several laboratories.
In the library only some 4% were active in any assay of this set; here they are far more common.
RecA splice inh: Mtb RecA intein splicing inhibitors, primary screen, biochemical, fluorescence, HTS. Protein RecA (Mycobacterium tuberculosis (strain ATCC 25618 / H37Rv)), P9WHJ3. cell-free RecA intein splicing. inhibition, % (concentration not given with the values). hit rate 0.75% among 290,000; in the data active = inhibition above about 30%
Rv3671c inh: Rv3671c serine protease inhibitors, primary screen, biochemical, fluorescence polarization, M. tuberculosis H37Rv. inhibition, % at 5.96 µM. hit rate 0.048% among 320,000. AID 2606, 2010; in the data active = inhibition above about 38%;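 note: extracellular domain of Rv3671c used as enzyme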
Target sequence (P9WHR9 whole entry, looked up, the tested form may be a part): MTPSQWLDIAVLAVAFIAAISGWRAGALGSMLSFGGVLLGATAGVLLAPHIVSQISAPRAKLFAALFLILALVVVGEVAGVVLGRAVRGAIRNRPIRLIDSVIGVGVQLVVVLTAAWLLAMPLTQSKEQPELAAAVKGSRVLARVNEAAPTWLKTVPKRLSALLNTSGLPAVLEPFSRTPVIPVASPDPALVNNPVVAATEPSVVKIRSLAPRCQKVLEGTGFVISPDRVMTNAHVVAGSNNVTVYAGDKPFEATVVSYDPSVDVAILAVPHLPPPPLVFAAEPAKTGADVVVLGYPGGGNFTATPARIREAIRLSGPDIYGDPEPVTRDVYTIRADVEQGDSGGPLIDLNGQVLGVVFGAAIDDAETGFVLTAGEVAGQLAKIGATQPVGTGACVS
GDH-TPI counter-1: GDH-TPI coupling enzyme inhibitors, primary screen, artefact control for M. tuberculosis FBA inhibitor project, biochemical, absorbance, full deck; inhibition, % at 4.8 µM; hit rate 1.2% among 360,000; AID 588335, 2011; GDH-TPI coupled enzyme counterscreen, NADH absorbance; in the data active = inhibition above about 30%
UGM FP inh: M. tuberculosis UGM enzyme inhibitors, primary screen, biochemical, fluorescence polarization, single point | purified UGM, fluorescence polarization probe displacement | inhibition, % at 10 µM | hit rate 0.06% among 320,000; in the data active = inhibition above about 10%, passing the limit was not always enough
Mtb betalactam: beta-lactam sensitization of Mtb H37Rv, H37Rv; M. tuberculosis H37Rv growth with meropenem, percent inhibition; inhibition, % at 25 µM; hit rate 0.27% among 330,000; AID 434955, 2010; call rule not given here;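 note: growth measured after seven days incubation then overnight dye step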
FBA Mtb inh: Mtb FBA enzyme inhibitors, primary screen, biochemical, fluorescence, strain H37Rv; Fructose-bisphosphate aldolase (Mycobacterium tuberculosis (strain ATCC 25618 / H37Rv)), …; inhibition, % at 1 µM; AID 588726, 2011; hit rate 2.3% among 360,000; purified M. tuberculosis FBA, fluorescence read-out
Mtb FBA inh conf: M. tuberculosis aldolase blockers, biochemical, fluorescence, strain H37Rv, confirmation | AID 651616, 2012 | hit rate 78% among 5,600 | shares compounds with FBA Mtb inh | purified M. tuberculosis FBA, fluorescence read-out | inhibition, % at 1 µM
GDH-TPI counter-2: GDH-TPI coupling enzyme inhibitors, artefact control for M. tuberculosis FBA inhibitor project, biochemical, fluorescence, high throughput; inhibition, % at 1 µM; hit rate 81% among 5,600; shares compounds with FBA Mtb inh; GDH-TPI coupled enzyme counterscreen; in the data active = inhibition above about 10%
GDH-TPI DR: GDH-TPI coupling enzyme inhibitors, dose response, artefact control for M. tuberculosis FBA inhibitor project, biochemical, fluorescence, IC50; shares compounds with FBA Mtb inh; hit rate 79% among 170; IC50, µM; GDH-TPI coupled enzyme assay, artifact counterscreen; call rule not given here
Large screens that a line does not name were inactive (follow-up assays come after a bar, where shown). Cut-off read from the data, not from the text of the source, unless noted: active = inhibition above about 27%; inactive = the rest.

Clc1cccc(Cl)c1/C=N/Nc1c(Cl)cncc1Cl	none
O=C(O)c1ccc(-c2nc3ccccc3s2)o1	GDH-TPI counter-1 42, FBA Mtb inh 44 | Mtb FBA inh conf 35 | GDH-TPI counter-2 29
CCOC(=O)N1CCN(CC(O)COC2CC(C)CCC2C(C)C)CC1 (stereo not given)	FBA Mtb inh 34.0 | Mtb FBA inh conf inactive | GDH-TPI counter-2 inactive | GDH-TPI DR inactive
Cc1ccc2[nH]c3c(=O)n(Cc4ccco4)cnc3c2c1	none
CC[C@@H](C)[C@H](NC(=O)Cc1c(C)c2cc3c(C)coc3c(C)c2oc1=O)C(=O)O	none
C=CCNC(=O)/C(C#N)=C/c1c(N2CCN(c3cccc(Cl)c3)CC2)nc2c(C)cccn2c1=O	FBA Mtb inh 62 | Mtb FBA inh conf 199 | GDH-TPI counter-2 172
Cc1cccc(C2Nc3ccccc3C(=O)N2c2ccc(F)cc2)n1 (stereo not given)	FBA Mtb inh 49 | Mtb FBA inh conf inactive | GDH-TPI counter-2 inactive
Cc1cc(Cl)cc2sc(=S)[nH]c12	none (no result: RecA splice inh, Rv3671c inh, UGM FP inh, Mtb betalactam)
CCN(CC)CCNC(=O)Cn1c(-c2ccccn2)nc2ccccc21	FBA Mtb inh 37 | Mtb FBA inh conf 145 | GDH-TPI counter-2 121
O=c1nc2ccccn2c2ccc(S(=O)(=O)N3CCCCC3)cc12	FBA Mtb inh 98.8 | Mtb FBA inh conf 111.2 | GDH-TPI counter-2 84.6
N#Cc1nc(-c2ccco2)oc1NCCc1ccccc1	FBA Mtb inh 41 | Mtb FBA inh conf 49 | GDH-TPI counter-2 40
COc1ccc(/C(C)=N/N=C2/NC(=O)CC(C(=O)O)S2)cc1 (stereo not given)	none
C/C(=N/NC(=O)c1sc(NS(=O)(=O)c2ccc(C)cc2)nc1C)c1sc(N)nc1C	FBA Mtb inh 66.2 | Mtb FBA inh conf 171.7 | GDH-TPI counter-2 139.7
CC1=CC2=NC(=O)CC(C)(C(=O)N(CC(=O)NC(C)(C)C)C3CCCC3)N2C=C1 (stereo not given)	none
C[C@@H]1O[C@@H](O[C@@H]2[C@@H](O)[C@H](OCCc3ccc(O)c(O)c3)O[C@H](CO)[C@H]2OC(=O)/C=C/c2ccc(O)c(O)c2)[C@H](O)[C@H](O)[C@H]1O	none (no result: RecA splice inh)
O=C(c1cc(Cl)nc2ccccc12)N1CCCCC1	none
Cc1nc(NCCc2ccc(O)cc2)c2nnn(Cc3ccccc3)c2n1	none (no result: RecA splice inh)
Cc1ccccc1OCCC(=O)Nc1ccc2c(C)cc(=O)oc2c1	FBA Mtb inh 95 | Mtb FBA inh conf 183 | GDH-TPI counter-2 153
CCOc1ccccc1NC(=O)CCC(=O)Nc1nnc(C2CCCCC2)s1	none
NC(=O)c1nsc(C(=O)N(c2ccccc2F)C(C(=O)NCc2ccc(F)cc2)c2ccc(O)cc2)c1N (stereo not given)	FBA Mtb inh 35.1 | Mtb FBA inh conf 144.6 | GDH-TPI counter-2 106.8
CN(C)c1ccc(/C=C/c2ccc3ccccc3[n+]2C)cc1	none
c1ccc2c(NCCc3c[nH]c4ccccc34)c3ccccc3nc2c1	FBA Mtb inh 39.3 | Mtb FBA inh conf 116.3 | GDH-TPI counter-2 94.8
CCOC(=O)C1CCN(C(=O)c2cc3c(ccc4ccccc43)o2)CC1	none
COc1ccc(C(=O)NCCCN2CCOCC2)cc1	none
CSc1ncccc1C(=O)Nc1ccc(S(=O)(=O)N2CCCC2)cc1	none (no result: RecA splice inh)
Cc1cc2oc(=O)c(CC(=O)NCCCO)c(C)c2c2occ(C(C)(C)C)c12	FBA Mtb inh 31 | Mtb FBA inh conf 57 | GDH-TPI counter-2 54
FC(F)(F)c1nc2ccccc2n2c(-c3ccc(Cl)cc3)nnc12	FBA Mtb inh 61 | Mtb FBA inh conf inactive | GDH-TPI counter-2 inactive
C=CCn1c(SCC(=O)Nc2cccc(S(N)(=O)=O)c2)nc2sc(C)c(C)c2c1=O	none (no result: RecA splice inh)
